GLS inh: inhibitors of human glutaminase (GLS). O94925. GLS enzymatic activity, qHTS titration. Potency, µM (highest dose often 45.5 µM), actives largely listed as inhibitors. actives 0.21% (n = 410,000). AID 624170
Target sequence (O94925 whole entry, looked up): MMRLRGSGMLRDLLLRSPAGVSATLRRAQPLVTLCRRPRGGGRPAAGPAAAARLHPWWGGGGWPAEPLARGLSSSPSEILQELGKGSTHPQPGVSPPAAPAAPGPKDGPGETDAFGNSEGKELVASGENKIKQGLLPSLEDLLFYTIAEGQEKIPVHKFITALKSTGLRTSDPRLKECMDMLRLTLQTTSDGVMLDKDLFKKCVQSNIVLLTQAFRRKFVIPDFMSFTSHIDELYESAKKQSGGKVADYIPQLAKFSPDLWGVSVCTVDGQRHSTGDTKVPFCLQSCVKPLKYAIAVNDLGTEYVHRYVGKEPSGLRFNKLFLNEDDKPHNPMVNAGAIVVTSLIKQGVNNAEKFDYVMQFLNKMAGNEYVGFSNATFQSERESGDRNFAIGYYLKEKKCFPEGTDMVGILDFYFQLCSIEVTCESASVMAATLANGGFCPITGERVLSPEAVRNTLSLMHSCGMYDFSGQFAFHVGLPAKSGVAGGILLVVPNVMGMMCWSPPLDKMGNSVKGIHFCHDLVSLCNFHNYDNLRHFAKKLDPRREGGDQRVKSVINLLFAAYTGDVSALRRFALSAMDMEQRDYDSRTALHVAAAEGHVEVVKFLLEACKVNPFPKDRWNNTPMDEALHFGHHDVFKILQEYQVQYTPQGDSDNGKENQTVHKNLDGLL
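Enzyme dispensed in phosphate buffer (45 mM, pH 8.2, 0.02% Tween-20), compounds pinned in, then 1 mM L-glutamine solution and the glutamate oxidase–HRP–Amplex Red mix added; fluorescence read immediately and again after 30 min at room temperature.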
HP1b binding inh: inhibitors of HP1-beta chromodomain binding to methylated histone tails. AlphaScreen HP1-beta / biotin-H3K9me3 peptide binding. Potency, µM (doses to about 114 µM), actives largely listed as inhibitors. actives 0.56% (n = 390,000). AID 540317; also: nearly all actives have a fitted effect of over 70% in size
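Compound inhibition of the preformed complex between 50 nM HP1-beta and 50 nM biotinylated H3K9me3 peptide was read by AlphaScreen. Buffer was PBS pH 7.4 with 0.01% Tween-20. Incubations ran 30 min at room temperature, with 10 ug/mL donor/acceptor beads.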
BAZ2B block: BAZ2B (human) inhibition; Q9UIF8; AlphaScreen BAZ2B-H3K14Ac peptide displacement; Potency, µM (series often up to 114 µM), usual class: inhibitors; actives 4.4% (n = 360,000); also: nearly all actives have a fitted effect of over 60% in size
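AlphaScreen displacement of biotin-H3(5-23)K14Ac peptide (50 nM final) from BAZ2B (50 nM final) in PBS pH 7.4, 0.01% Tween-20; complex preformed 30 min RT, then compounds (top 110 uM) 30 min RT, beads 20 min dark.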
JMJD2A Tudor inh: blocks the human JMJD2A Tudor domain; O75164; AID 504339; actives 4.4% (n = 390,000); Potency, µM (doses to about 114 µM), most hits filed as inhibitors; AlphaScreen JMJD2A-Tudor / H3K4me3 peptide binding; also: nearly all actives have a fitted effect of over 50% in size
G9a inh: blocks human histone lysine methyltransferase G9a; G9a H3K9 monomethylation, AlphaScreen, 2 h; Potency, µM (doses to about 102 µM), hits mostly inhibitors; actives 8.8% (n = 350,000); also: nearly all actives have a fitted effect of over 75% in size
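Step 1: enzyme (final 20 nM) with compound, 15 min RT. Step 2: substrate peptide 500 nM and SAM 20 uM, 2 h RT. Step 3: anti-H3K9me1 antibody and AlphaScreen beads, 10 min, then plate read.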
Each line names hits and unclear results; the compound was inactive in the other large screens; ! = a repeat was not active. Sampled rows, rich in hits. Any-hit rate of the full collection: about 10%. Calls follow the shape of the dose curve; as a rule, active = well fitted curve in the direction sought with a large enough effect; inconclusive = small, poorly fitted or top-dose-only effect, or another doubt; inactive = no such curve, though single readings can be large; an effect the other way counts as inactive or inconclusive.

COC(=O)/C=C1/C(=O)N/C(=N\c2nc(C)cc(C)n2)N1c1ccc(OC)cc1	BAZ2B block inconclusive, JMJD2A Tudor inh 25.1µM, G9a inh inconclusive
CN1C(=O)/C(=C/c2ccccc2OCc2ccc(C(=O)O)cc2)NC1=S	BAZ2B block inconclusive, JMJD2A Tudor inh inconclusive, G9a inh inconclusive
CCC(=O)Nc1sc2c(c1C#N)CCC2	JMJD2A Tudor inh 89.1µM
CCc1ccc(NC(=O)Cn2c(SCc3ccc(C)cc3)nc3ccncc32)cc1	none (no result: GLS inh, BAZ2B block, G9a inh)
Cc1cccc(NC(=O)CN2C(=O)N/C(=C\c3ccccc3OCc3ccc(C(=O)O)cc3)C2=O)c1	HP1b binding inh inconclusive, BAZ2B block 71µM, JMJD2A Tudor inh inconclusive
COCCNC(=S)NNc1ccc(Cl)c(C(=O)O)c1	BAZ2B block inconclusive, G9a inh 17.8µM
Nc1nnc(CSCc2cccc(Br)c2)s1	none
COc1ccc(C(=O)Cc2cc(OC)c(OC)cc2[N+](=O)[O-])c(OC)c1	GLS inh 11µM
CC(=O)N[C@@H]1C(O[C@H]2O[C@H](C(=O)O)C(O)[C@H](O)[C@H]2O)[C@H](O)[C@@H](CO)O[C@H]1O[C@@H]1C(C(=O)O)O[C@@H](O[C@H]2[C@H](O)[C@@H](CO)OC(O)[C@@H]2NC(C)=O)[C@H](O)[C@H]1O (stereo not given in full)	none (no result: HP1b binding inh, BAZ2B block, JMJD2A Tudor inh)
CCCC(=O)NC(=S)Nc1cccc(-c2nc3ncccc3o2)c1	G9a inh 22.4µM
Cc1c(N=C(N)/N=C(\N)Nc2ccc(Br)cc2)c(=O)n(-c2ccccc2)n1C	JMJD2A Tudor inh 32µM
Cc1ccc(S(=O)(=O)N2CCOCC2)cc1C(=O)Nc1ccc(N2CCCCCC2)cc1	HP1b binding inh inconclusive, BAZ2B block 39.8µM, JMJD2A Tudor inh 22.4µM
O=C(OCC(=O)N1CCc2ccccc2C1)c1ccc(N2CCOCC2)c([N+](=O)[O-])c1	G9a inh 40µM
O=C(O)c1ccc(S(=O)(=O)c2ccc3c(c2)C(=O)N(NC(=O)c2ccccc2)C3=O)cc1	none
COc1ccc2oc(=O)cc(CN3CCN(C(=O)c4ccccc4F)CC3)c2c1	HP1b binding inh inconclusive
N#CC1=C(N)NC(SCC(=O)c2ccccc2)=C(C#N)C12CCCC2	BAZ2B block inconclusive, JMJD2A Tudor inh inconclusive, G9a inh 50µM
COc1ccc(Br)cc1CN1CCN(Cc2c[nH]c3ccccc23)CC1	HP1b binding inh inconclusive, BAZ2B block 14µM, JMJD2A Tudor inh 2.8µM, G9a inh 8.9µM
Cc1ccc(-n2c(=S)[nH]c3sc4c(c3c2=O)CCc2ccccc2-4)cc1	none
COc1ccc(N2CCN(C(=O)COC(=O)COc3cc(C)cc(C)c3)CC2)cc1	BAZ2B block inconclusive, G9a inh 31.6µM
O=C1NN=COc2ccccc21	BAZ2B block 56µM
CCCN1CCN(c2ncnc3sc(C(=O)Nc4cccc(Cl)c4C)c(C)c23)CC1	none
CCOc1ccc(/C=C2/SC(=S)N(C(C(=O)O)c3ccccc3)C2=O)cc1OCC (stereo not given)	GLS inh inconclusive, HP1b binding inh inconclusive, BAZ2B block 79µM, JMJD2A Tudor inh inconclusive, G9a inh 45µM
O=c1[nH]c(=S)[nH]c2sc3c(c12)CCCCCC3	JMJD2A Tudor inh inconclusive, G9a inh 2.2µM
CC1=NN(C(N)=S)C(=O)C1N=Nc1cccc2ccccc12 (stereo not given)	BAZ2B block 40µM (no result: GLS inh, HP1b binding inh, JMJD2A Tudor inh, G9a inh)
CC(=O)N1CCc2c(sc3c2c(=O)n(-c2ccccc2Cl)c(=O)n3C)C1	GLS inh inconclusive
CCc1ccccc1NC(=O)C(CCSC)NS(=O)(=O)c1ccc2c(c1)oc(=O)n2C (stereo not given)	none
CNC(=S)N/N=C/c1ccccc1OCC(=O)O	BAZ2B block inconclusive, JMJD2A Tudor inh inconclusive (no result: G9a inh)
CCCCCOc1ccc(/C(C)=N/NC2=NCCN2)cc1	none
Cc1ccc(S(=O)(=O)Nc2ccc3c(c2)OCCO3)cc1	none
CC(/C=C1\SC(=S)N(CCC(=O)Nc2ccc(O)cc2)C1=O)=C\c1ccccc1	JMJD2A Tudor inh inconclusive
Cc1ccccc1-n1c(N)c(C(=O)Nc2ccc(F)cc2)sc1=S	G9a inh 11µM
Cc1c(NS(=O)(=O)c2ccc3c(c2)Cc2ccccc2-3)c(=O)n(-c2ccccc2)n1C	none
COc1ccc(C2Nc3ccccc3C(=O)N2Cc2ccccc2)cc1COc1ccc(C)cc1 (stereo not given)	none (no result: GLS inh, HP1b binding inh, BAZ2B block, G9a inh)
CCOc1ccccc1-c1nc(CN2CCN(C(=O)c3ccco3)CC2)c(C)o1	none
S=C(Nc1ccc(Cl)c(Cl)c1)N1CCCC1	none
Cc1ccc(NS(=O)(=O)c2cc(NC(=O)c3ccc4c(c3)NC(=O)CS4)ccc2C)c(C)c1	HP1b binding inh inconclusive, JMJD2A Tudor inh inconclusive, G9a inh 7.94µM
CCOC(=O)COc1ccc2ccccc2c1/C=C/[N+](=O)[O-]	G9a inh 18µM
COc1ccccc1C(=O)NCc1n[nH]c(=S)n1Cc1ccccc1	JMJD2A Tudor inh 35.5µM, G9a inh inconclusive
CC(C)[C@@H]1Cc2[nH]n(C)c(=O)c2[C@H](c2ccc(F)cc2)O1	none (no result: HP1b binding inh, BAZ2B block, JMJD2A Tudor inh, G9a inh)
COC(=O)c1ccccc1NC(=O)c1ccc2c(c1)CCN2S(=O)(=O)c1ccc(Cl)cc1	none
O=S(=O)(c1ccc(Cl)cc1)N(CCCN1CCOCC1)Cc1cccs1	BAZ2B block 50µM, JMJD2A Tudor inh 8.9µM, G9a inh 28µM
O=C(Nc1nc2ccccc2s1)c1cc(-c2ccco2)nc2ccccc12	JMJD2A Tudor inh inconclusive, G9a inh inconclusive
CCSC1=NS(=O)(=O)c2ccccc21	none (no result: GLS inh, HP1b binding inh, BAZ2B block, G9a inh)
S=c1[nH]nc(-c2n[nH]c3c2CCC3)n1/N=C/C=C/c1ccccc1	GLS inh inconclusive, JMJD2A Tudor inh 50µM (no result: G9a inh)
N[C@@H](CCS(=O)O)C(=O)O	none (no result: GLS inh, HP1b binding inh, BAZ2B block, JMJD2A Tudor inh)
COc1cc(O)c(C(CC(=O)N2CCCC(C)C2)c2ccc(N(C)C)cc2)c(OC)c1 (stereo not given)	HP1b binding inh inconclusive, BAZ2B block 50µM, JMJD2A Tudor inh 40µM, G9a inh inconclusive
O=C(CSC1=NC(=O)C(Cc2ccccc2)C(=O)N1)Nc1ncc(Br)cc1Br (stereo not given)	none
CCc1cccc(CC)c1NC(=O)C(Cc1ccccc1)NS(=O)(=O)c1cccc2nsnc12 (stereo not given)	G9a inh inconclusive (no result: BAZ2B block)
COc1ccc(N2CCN(CC(O)COc3ccc([N+](=O)[O-])cc3)CC2)cc1 (stereo not given)	JMJD2A Tudor inh inconclusive, G9a inh inconclusive
CCOC(=O)N1CCN(C(=O)c2cn(CC)c3cc(N4CCN(C)CC4)c(F)cc3c2=O)CC1	G9a inh 14.1µM (no result: GLS inh, HP1b binding inh, JMJD2A Tudor inh)
CCN(CC)c1ccc(CNCc2cccs2)cc1	BAZ2B block 50µM, JMJD2A Tudor inh inconclusive, G9a inh inconclusive
CCc1ccc(CNC(=O)CCc2c(C)nn(-c3ccc(N4CCCC4)nn3)c2C)cc1	BAZ2B block inconclusive
O=C(Oc1ccccc1)N1CCC2(CC1)CCN(c1ccncc1)CC2	none (no result: GLS inh, HP1b binding inh, BAZ2B block, JMJD2A Tudor inh)
CCOc1ccc(-c2nonc2NC(=O)c2oc3c(C)c(C)ccc3c2C)cc1OCC	none
Nc1nc(NC(=O)/C=C\C(=O)O)nn1-c1ccccc1	BAZ2B block 22µM
